Assay results published in PubChem BioAssay (Tox21).
Values without a mark were called inactive. Records with an inconclusive call do not appear. A call without a number means that no potency is given here. Active and inactive are the calls of the source. Unless noted, calls follow the shape of the full dose curve.

Tests used:
[1] = Nuclear factor erythroid 2-related factor 2/antioxidant responsive element (Nrf2/ARE) small molecule agonists: qHTS cell viability counter screen in human keratinocytes (AID 1919968; active = well fitted curve in the direction sought with a large enough effect in the repeat runs; an effect the other way counts as inactive or inconclusive; also: nearly all actives have a fitted effect of over 55% in size; also: potency is read from the fitted curve at half-maximal effect)
Procedure, shortened: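 KeratinoSens cells (HaCaT keratinocytes stably carrying an ARE-luciferase reporter) were seeded at 1,500 cells/well and rested 5 h at 37 C/5% CO2. They were then exposed to compounds in DMSO for 23 h. Viability was read by CellTiter-Fluor fluorescence after 1 h.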

[2] = biological target: Gonadotropin-releasing hormone receptor (Homo sapiens) (UniProt P30968); test: Human gonadotropin-releasing hormone receptor (GnRHR) small molecule agonists, calcium flux assay in GnRHR-HEK293 cells (AID 1920063); also: nearly all actives have a fitted effect of over 35% in size; also: potency is read from the fitted curve at half-maximal effect
Sequence of Gonadotropin-releasing hormone receptor (Homo sapiens) (P30968 whole entry, looked up): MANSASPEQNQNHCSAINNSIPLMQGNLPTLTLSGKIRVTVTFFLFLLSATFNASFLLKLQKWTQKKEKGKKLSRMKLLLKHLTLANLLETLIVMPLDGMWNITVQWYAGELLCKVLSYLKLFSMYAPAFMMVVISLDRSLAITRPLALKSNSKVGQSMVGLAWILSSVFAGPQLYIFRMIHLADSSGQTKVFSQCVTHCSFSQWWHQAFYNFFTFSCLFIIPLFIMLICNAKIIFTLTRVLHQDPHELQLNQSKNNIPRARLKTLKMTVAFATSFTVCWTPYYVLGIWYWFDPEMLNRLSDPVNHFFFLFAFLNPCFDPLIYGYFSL
Procedure, shortened: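 HEK293 cells stably expressing human GnRHR were plated 18 h at 37 °C, loaded with calcium dye 1 h at 37 °C, then given compound in agonist mode; fluorescence (Ex/Em 480/540) read kinetically for 3 min at 1 s intervals.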

[3] = biological target: KiSS-1 receptor (Homo sapiens) (UniProt Q969F8); test: Human kisspeptin (KISS1R) small molecule agonists, calcium flux assay in KISS1R-HEK293 cells (AID 1920064; active = well fitted curve in the direction sought with a large enough effect in the repeat runs; an effect the other way counts as inactive or inconclusive)
Sequence of KiSS-1 receptor (Homo sapiens) (Q969F8 whole entry, looked up): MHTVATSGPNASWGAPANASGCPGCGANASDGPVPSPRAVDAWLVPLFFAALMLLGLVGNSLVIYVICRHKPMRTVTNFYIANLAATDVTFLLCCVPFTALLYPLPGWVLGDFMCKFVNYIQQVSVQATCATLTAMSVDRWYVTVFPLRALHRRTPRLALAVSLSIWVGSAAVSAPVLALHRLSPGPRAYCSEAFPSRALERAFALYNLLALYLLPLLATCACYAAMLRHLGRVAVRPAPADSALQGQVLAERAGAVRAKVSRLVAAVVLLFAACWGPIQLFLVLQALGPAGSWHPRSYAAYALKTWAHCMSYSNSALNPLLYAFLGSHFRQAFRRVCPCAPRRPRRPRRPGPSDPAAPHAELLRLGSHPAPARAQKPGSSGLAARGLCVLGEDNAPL
Procedure, shortened: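 HEK293 cells stably expressing human KISS1R were plated 18 h at 37 °C, loaded with calcium dye for 1 h at 37 °C, then given compound by pin tool. Fluorescence (Ex/Em 480/540) was read kinetically for 3 min.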

[4] = G protein-coupled receptor (GPCR) small molecule agonists, calcium flux assay: HEK293 wild type cell line counter screen (AID 1920065)
Procedure, shortened: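 Cells were plated and cultured 18 h at 37 C/5% CO2, then loaded with calcium dye for 1 h at 37 C. Compounds in DMSO were pin-transferred in agonist mode, and fluorescence (Ex/Em 480/540) was read kinetically for 3 min at 1 s intervals.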

[5] = p53 small molecule agonists, cell-based qHTS assay with rat liver microsomes (AID 1963578)
Procedure, shortened: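 Rat liver microsome activation: microsomes 0.5 mg/mL, NADPH 0.5 mg/mL final; p53RE-bla cells, 16 h 37 C; LiveBLAzer readout, 2 h RT dark.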

[6] = p53 small molecule agonists, cell-based qHTS assay with human liver microsomes: qHTS cell viability counter screen (AID 1963579); also: nearly all actives have a fitted effect of over 45% in size; also: potency is read from the fitted curve at half-maximal effect
Procedure, shortened: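 Luminescent CellTiter-Glo read-out, 30 min at room temperature, gauged cytotoxicity in p53RE-bla cells exposed 16 h at 37 C to DMSO-dissolved compounds with metabolic activation by human liver microsomes and NADPH, each 0.5 mg/mL final.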

[7] = biological target: 5-hydroxytryptamine receptor 2A (Homo sapiens) (UniProt P28223); test: 5-hydroxytryptamine receptor 2A (HTR2A) small molecule antagonists, cell-based qHTS assay (AID 1963586); also: nearly all actives have a fitted effect of over 45% in size; also: potency is read from the fitted curve at half-maximal effect
Sequence of 5-hydroxytryptamine receptor 2A (Homo sapiens) (P28223 whole entry, looked up): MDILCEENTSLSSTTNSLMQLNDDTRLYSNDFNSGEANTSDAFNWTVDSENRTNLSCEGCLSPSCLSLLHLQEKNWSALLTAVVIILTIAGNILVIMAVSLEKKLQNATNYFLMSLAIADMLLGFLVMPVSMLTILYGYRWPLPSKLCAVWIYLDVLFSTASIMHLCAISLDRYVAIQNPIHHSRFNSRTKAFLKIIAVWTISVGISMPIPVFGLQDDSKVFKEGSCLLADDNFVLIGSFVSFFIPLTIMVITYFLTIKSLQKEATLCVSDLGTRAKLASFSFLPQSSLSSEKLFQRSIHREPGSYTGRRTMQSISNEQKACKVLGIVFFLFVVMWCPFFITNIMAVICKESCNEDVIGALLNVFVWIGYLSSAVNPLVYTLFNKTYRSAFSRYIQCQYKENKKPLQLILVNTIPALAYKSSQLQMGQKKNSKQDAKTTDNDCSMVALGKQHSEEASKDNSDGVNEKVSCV
Procedure, shortened: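 Antagonist-mode intracellular calcium assay: DOI (4 nM) added after 5 min compound pre-incubation at room temperature to dye-loaded HTR2A-CHO cells. Fluorescence followed for 3 min, sampled every second.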

[8] = biological target: 5-hydroxytryptamine receptor 2A (Homo sapiens) (UniProt P28223); test: 5-hydroxytryptamine receptor 2A (HTR2A) small molecule agonists, cell-based qHTS assay (AID 1963587); also: nearly all actives have a fitted effect of over 30% in size; also: potency is read from the fitted curve at half-maximal effect
Procedure, shortened: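 HTR2A-CHO cells, plated 18 h at 37 C/5% CO2, dye-loaded 1 h at 37 C; compounds in DMSO added by pin tool (agonist mode). Intracellular calcium flux read as kinetic fluorescence on FDSS over 2 min at 1 s intervals.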

[9] = biological target: Muscarinic acetylcholine receptor M1 (Homo sapiens) (UniProt P11229); test: Cholinergic receptor muscarinic 1 (CHRM1) small molecule antagonists, cell-based qHTS assay (AID 1963588); also: nearly all actives have a fitted effect of over 40% in size
Sequence of Muscarinic acetylcholine receptor M1 (Homo sapiens) (P11229 whole entry, looked up): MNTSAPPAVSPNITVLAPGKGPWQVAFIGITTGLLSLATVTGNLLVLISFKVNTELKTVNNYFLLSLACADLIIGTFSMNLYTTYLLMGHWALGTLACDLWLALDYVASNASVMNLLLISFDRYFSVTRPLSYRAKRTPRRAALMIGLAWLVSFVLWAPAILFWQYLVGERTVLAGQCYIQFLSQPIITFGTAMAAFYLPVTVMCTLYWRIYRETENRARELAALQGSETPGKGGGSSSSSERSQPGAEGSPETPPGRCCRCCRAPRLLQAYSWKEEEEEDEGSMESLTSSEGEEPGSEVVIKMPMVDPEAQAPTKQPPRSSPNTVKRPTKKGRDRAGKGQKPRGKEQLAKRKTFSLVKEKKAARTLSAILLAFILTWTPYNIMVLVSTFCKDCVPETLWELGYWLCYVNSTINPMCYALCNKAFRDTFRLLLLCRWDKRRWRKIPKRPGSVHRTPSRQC
Procedure, shortened: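 CHRM1-CHO calcium-flux assay, antagonist mode. Cells were seeded 18 h, dye-loaded 1 h at 37 C and given compound for 5 min at RT, then acetylcholine was added at 50nM. FDSS fluorescence was read 3 min; 15 concentrations, three runs.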

[10] = biological target: Muscarinic acetylcholine receptor M1 (Homo sapiens) (UniProt P11229); test: Cholinergic receptor muscarinic 1 (CHRM1) small molecule agonists, cell-based qHTS assay (AID 1963589); also: nearly all actives have a fitted effect of over 35% in size
Procedure, shortened: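 CHO cells stably expressing human CHRM1, seeded 18 h at 37 C/5% CO2, dye-loaded 1 h at 37 C, then given compound in agonist mode; intracellular calcium fluorescence read kinetically at 1 s intervals. Fifteen concentrations, three independent runs.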

[11] = p53 small molecule agonists, cell-based qHTS assay with human liver microsomes (AID 1963577);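 also: p53 response element beta-lactamase reporter cells with liver microsomes plus NADPH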
Procedure, shortened: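 p53RE-bla cells; 5 h settle, 37 C/5% CO2; cpd + HLM 0.5 mg/mL + NADPH 0.5 mg/mL (final); 16 h 37 C; LiveBLAzer 2 h RT dark; fluorescence readout.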

[12] = p53 small molecule agonists, cell-based qHTS assay: qHTS cell viability counter screen (AID 1963581); also: nearly all actives have a fitted effect of over 45% in size
Procedure, shortened: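 p53RE-bla HCT-116 cells were exposed to compounds for 16 h at 37 C; after the beta-lactamase FRET read in the same wells, CellTiter-Glo was added and luminescence (intracellular ATP) read after 30 min at room temperature.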

[13] = cAMP Responsive Elements (CRE) small molecule agonists, cell-based qHTS assay (AID 1963590)
Procedure, shortened: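 CRE-bla HEK 293T cells in DMEM with 10% dialyzed FBS, NEAA, pyruvate and 25 mM HEPES were plated 18 h at 37 C/5% CO2, then exposed to compounds in DMSO for 3 h before LiveBLAzer B/G FRET substrate addition.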

[14] = biological target: Beta-2 adrenergic receptor (Homo sapiens) (UniProt P07550); test: Adrenergic beta2 receptor (ADRB2) small molecule antagonists, cell-based qHTS assay (AID 1963592); also: series mostly up to about 92 µM; nearly all actives have a fitted effect of over 50% in size
Sequence of Beta-2 adrenergic receptor (Homo sapiens) (P07550 whole entry, looked up): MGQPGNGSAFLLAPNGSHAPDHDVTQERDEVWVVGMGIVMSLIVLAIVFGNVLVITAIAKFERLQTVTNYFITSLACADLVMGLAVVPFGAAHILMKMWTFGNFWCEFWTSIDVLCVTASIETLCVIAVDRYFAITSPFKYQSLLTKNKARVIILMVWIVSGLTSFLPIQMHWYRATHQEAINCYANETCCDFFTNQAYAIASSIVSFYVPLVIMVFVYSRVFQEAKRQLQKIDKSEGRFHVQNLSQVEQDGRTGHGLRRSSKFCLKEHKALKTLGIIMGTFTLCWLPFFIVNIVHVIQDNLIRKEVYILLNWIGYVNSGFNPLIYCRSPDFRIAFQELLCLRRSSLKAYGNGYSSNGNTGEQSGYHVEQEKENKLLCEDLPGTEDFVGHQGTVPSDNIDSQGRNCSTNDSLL
Procedure, shortened: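 Cells (CHO, stable ADRB2 overexpression) incubated 18-20hr at 37C; compounds added from DMSO; agonist mix (1nM isoproterenol, 100uM IBMX, 25uM Ro-20-1724) added; 0.5hr RT; d2-cAMP and anti-cAMP-cryptate added; 1hr RT; 665/615 nm read.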

[15] = biological target: D(2) dopamine receptor (Homo sapiens) (UniProt P14416); test: Dopamine D2 receptor (DRD2) small molecule agonists, cell-based qHTS assay (AID 1963594); also: nearly all actives have a fitted effect of over 35% in size
Sequence of D(2) dopamine receptor (Homo sapiens) (P14416 whole entry, looked up): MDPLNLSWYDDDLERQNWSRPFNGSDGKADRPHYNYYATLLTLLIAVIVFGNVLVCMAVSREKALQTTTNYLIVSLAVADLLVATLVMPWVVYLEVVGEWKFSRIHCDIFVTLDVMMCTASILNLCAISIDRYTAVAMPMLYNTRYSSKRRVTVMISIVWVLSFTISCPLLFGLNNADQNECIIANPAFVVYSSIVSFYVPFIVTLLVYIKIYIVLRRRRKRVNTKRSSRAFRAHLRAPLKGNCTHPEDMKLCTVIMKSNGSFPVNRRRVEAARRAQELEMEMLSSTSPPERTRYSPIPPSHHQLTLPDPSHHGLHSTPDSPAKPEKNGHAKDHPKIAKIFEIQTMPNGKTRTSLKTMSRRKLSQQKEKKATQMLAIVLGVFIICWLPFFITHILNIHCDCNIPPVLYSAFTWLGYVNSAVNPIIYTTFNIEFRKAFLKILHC
Procedure, shortened: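 HEK293 cells stably expressing DRD2 were cultured 24 h at 37 C, then given Ro20-1724 (0.1 mM final) and compounds for 10 min at room temperature. NKH477 (200nM) was then added for 30 min. cAMP was read by HTRF.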

[16] = biological target: D(2) dopamine receptor (Homo sapiens) (UniProt P14416); test: Dopamine D2 receptor (DRD2) small molecule antagonists, cell-based qHTS assay (AID 1963595; active = well fitted inhibition curve with a large enough effect in the signal ratio in the repeat runs, with a control signal flat; the % refers to the signal ratio)
Procedure, shortened: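 Readout: HTRF cAMP, cAMP-d2 competing with cellular cAMP for anti-cAMP cryptate, read after 1 h. Cells: DRD2-HEK293. Conditions: 0.1 mM Ro20-1724, 12 nM quinpirole, 200 nM NKH477, 30 min RT.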

[17] = p53 small molecule agonists, cell-based qHTS assay with rat liver microsomes: qHTS cell viability counter screen (AID 1963580); also: nearly all actives have a fitted effect of over 45% in size
Procedure, shortened: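 p53RE-bla HCT-116 cells (4,000/well) rested 5 h at 37 C, then given Tox21 compounds in DMSO with rat liver microsomes (0.5 mg/mL final) plus NADPH (0.5 mg/mL final) for 16 h at 37 C. Viability read by CellTiter-Glo luminescence after 30 min at room temperature.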

[18] = p53 small molecule agonists, cell-based qHTS assay (AID 1963582; active = well fitted activation curve with a large enough effect in the signal ratio in the repeat runs, not every such curve was filed as active; the % refers to the signal ratio)
Procedure, shortened: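 p53RE-bla beta-lactamase reporter cells rested 5 h at 37 C/5% CO2, then received compounds in DMSO by pin transfer and were incubated 16 h at 37 C. LiveBLAzer B/G FRET substrate was loaded for 2 h at room temperature before fluorescence reading.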

[19] = biological target: Beta-2 adrenergic receptor (Homo sapiens) (UniProt P07550); test: Adrenergic beta2 receptor (ADRB2) small molecule agonists, cell-based qHTS assay (AID 1963593);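 also: CHO cells stably overexpressing human ADRB2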
Procedure, shortened: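 CHO cells stably over-expressing ADRB2 were plated overnight at 37C, then dosed with compounds plus a stimulation mix containing 100uM IBMX and 25uM Ro-20-1724 for 0.5hr at room temperature. cAMP was measured by HTRF competition, 1hr.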

[20] = cAMP Responsive Elements (CRE) small molecule antagonists, cell-based qHTS assay (AID 1963591; active = well fitted inhibition curve with a large enough effect in the signal ratio in the repeat runs, not every such curve was filed as active; the % refers to the signal ratio)
Procedure, shortened: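 CRE-bla HEK293T cells were plated 18 h at 37 °C/5% CO2, pinned with compound in DMSO, then stimulated with NKH477 at 0.25 uM final for 3 h. LiveBLAzer B/G FRET substrate was added and plates incubated 2 h at room temperature.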

| SMILES | Potency [1] | Potency [2] | Potency [3] | Potency [4] | Potency [5] | Potency [6] | Potency [7] | Potency [8] | Potency [9] | Potency [10] | Potency [11] | Potency [12] | Potency [13] | Potency [14] | Potency [15] | Potency [16] | Potency [17] | Potency [18] | Potency [19] | Potency [20] |
| --- | --- | --- | --- | --- | --- | --- | --- | --- | --- | --- | --- | --- | --- | --- | --- | --- | --- | --- | --- | --- |
| O=C1C=CC(=O)N1 | 28 µM (active) | inactive | inactive | inactive | inactive | 21 µM (active) | inactive | inactive | inactive | inactive | – | – | – | – | – | – | – | – | – | – |
| COC(=O)/C=C/C(C)=C\C=C\C(C)=C\C=C\C=C(C)\C=C\C=C(C)\C=C\C(=O)O | inactive | inactive | inactive | inactive | – | inactive | inactive | inactive | inactive | inactive | inactive | inactive | inactive | inactive | inactive | inactive | – | – | – | – |
| O=C(O)Cc1cc(I)c(Oc2ccc(O)c(I)c2)c(I)c1 | inactive | inactive | inactive | inactive | – | inactive | inactive | inactive | inactive | inactive | inactive | – | – | inactive | inactive | – | inactive | – | – | – |
| CCCOC(=O)CCCCC(=O)OCCC | – | – | – | – | – | – | – | – | – | – | – | – | – | – | – | – | – | inactive | – | – |
| CCCCCOC(=O)c1ccc(O)cc1 | inactive | inactive | inactive | inactive | – | – | 9.54 µM (active) | 35.1 µM (active) | – | inactive | – | inactive | – | inactive | – | inactive | inactive | – | inactive | – |
| CCCCCCCCCCC1CO1 (stereo unspecified) | inactive | inactive | inactive | – | inactive | – | inactive | – | inactive | inactive | inactive | inactive | inactive | inactive | inactive | inactive | inactive | inactive | – | inactive |
| CC1(C)[C@@H](O)CC[C@]2(C)[C@H]3C(=O)C=C4[C@@H]5C[C@@](C)(C(=O)O)CC[C@]5(C)CC[C@@]4(C)[C@]3(C)CC[C@@H]12 | 67.8 µM (active) | 34.3 µM (active) | inactive | – | inactive | 32 µM (active) | – | 48.4 µM (active) | inactive | – | inactive | – | – | inactive | inactive | inactive | – | inactive | inactive | – |
| Nc1nc(Cl)cc(Cl)n1 | inactive | inactive | inactive | inactive | – | inactive | – | inactive | inactive | inactive | – | inactive | – | inactive | inactive | inactive | – | – | – | – |
| CC(C(=O)O)c1ccc2c(c1)[nH]c1ccc(Cl)cc12 (stereo unspecified) | inactive | inactive | inactive | – | inactive | inactive | inactive | inactive | inactive | – | inactive | – | – | inactive | inactive | inactive | inactive | – | inactive | – |
